C diff HTS: C. difficile growth inhibitors, primary screen, HTS | Clostridium difficile clinical isolate growth, OD600, 24 h; active compounds read low | growth activity, negative = inhibition, % at 16 µg/mL (by protocol) | hit rate 0.25% among 86,000 | AID 1259249, 2017;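 active means mean growth activity at or below -80% and every replicate also at or below -80%; inconclusive means mean at or below -80% but some replicate above -80%; inactive means mean growth activity above -80%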;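 further: 0% = DMSO wells and -100% = levofloxacin 16 µg/mL wells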
Pf Dd2 inh: P. falciparum Dd2 growth inhibitors, primary screen, SYBR Green fluorescence, single dose replicates; hit rate 2.3% among 94,000; activity change, % at 10 µM; 72 h; active compounds read low; in the data active means activity change below about -80%; inconclusive means no clear call, values can overlap the other calls
* marks the source's active call; other numbers are inactive results; ? = inconclusive; · = no result shown; ! = repeats disagree. This is a sample that favours compounds with a hit; in the whole collection about 2.4% have one here.

SMILES	C diff HTS	Pf Dd2 inh
Cc1noc(C)c1S(=O)(=O)N(C)C[C@H]1OCCCC[C@@H](C)Oc2ccc(NC(=O)Nc3cccc4ccccc34)cc2C(=O)N([C@H](C)CO)C[C@@H]1C	-14	-17
C[C@H]1CCCCO[C@H](CN(C)S(=O)(=O)c2ccccc2)[C@@H](C)CN([C@@H](C)CO)C(=O)c2cc(NC(=O)C3CCCCC3)ccc2O1	-7	-84*
C[C@@H]1CN([C@H](C)CO)C(=O)Cc2cc(NC(=O)C3CC3)ccc2O[C@H]1CN(C)S(=O)(=O)c1cn(C)cn1	-3	-2
CCCNC(=O)N1[C@@H](C#N)[C@H](c2ccc(-c3ccccc3F)cc2)[C@@H]1CO	-5	-63
C[C@@H]1CN([C@@H](C)CO)C(=O)c2cccc(NC(=O)CCCCCC(=O)Nc3ccccc3N)c2O[C@H]1CN(C)Cc1ccncc1	-2	-40
C[C@@H]1CCCCO[C@@H](CN(C)S(=O)(=O)c2cn(C)cn2)[C@H](C)CN([C@H](C)CO)C(=O)c2cc(NC(=O)Nc3cccc4ccccc34)ccc2O1	11	-52
C[C@@H]1CN([C@@H](C)CO)C(=O)c2cccc(NC(=O)Nc3ccc4c(c3)OCO4)c2O[C@@H]1CN(C)Cc1ccc(C(=O)Nc2ccccc2N)cc1	·	-93*
C[C@@H]1CCCCO[C@H](CN(C)S(=O)(=O)c2cccs2)[C@H](C)CN([C@H](C)CO)C(=O)c2cc(NS(=O)(=O)c3ccccc3)ccc2O1	-12	-83*
O=C(Cc1ccccc1)N1CC(=O)N2[C@H](CO)[C@@H](c3ccc(C#CCc4ccccc4)cc3)[C@H]2C1	38	-43
C[C@H](CO)N1C[C@H](C)[C@H](CN(C)C(=O)Nc2ccc3c(c2)OCO3)Oc2c(NC(=O)c3ccncc3)cccc2C1=O	1	2
O=C(O)C[C@@H]1C[C@H]2c3cc(NS(=O)(=O)c4ccccc4)ccc3O[C@H]2[C@@H](CO)O1	1	11
CO[C@@H]1CN(C)C(=O)c2cc(NC(=O)Cc3ccccc3)ccc2OC[C@H](C)N(C(=O)c2ccccc2F)C[C@@H]1C	·	-82*
CN(C)c1ccc2c(c1)[C@@H]1C[C@@H](CC(=O)NCc3cc(F)ccc3F)O[C@@H](CO)[C@@H]1O2	·	-87*
O=C(C[C@@H]1C[C@@H]2c3cc(NC(=O)C4CCC4)ccc3O[C@@H]2[C@@H](CO)O1)NCc1ccccc1F	2	3
C[C@H]1CN([C@@H](C)CO)C(=O)c2cc(C#Cc3ccncc3)cnc2O[C@H]1CN(C)Cc1ccncc1	12	40
CO[C@@H]1CN(C)C(=O)c2cc(NC(=O)Nc3ccc(Cl)c(Cl)c3)ccc2OC[C@H](C)NC[C@@H]1C	-97*	-67
Cc1cccc(S(=O)(=O)N[C@@H]2CC[C@H](CCNC(=O)c3cnccn3)O[C@@H]2CO)c1	·	3
O=C(C[C@@H]1C=C[C@@H](NC(=O)Nc2cc(F)ccc2F)[C@@H](CO)O1)NCc1ccc2c(c1)OCO2	2	9
CO[C@@H]1CN(C)C(=O)c2cc(NC(=O)Nc3ccc(F)cc3)ccc2OC[C@H](C)NC[C@H]1C	1	-8
C[C@H]1CN([C@@H](C)CO)C(=O)c2cccc(NC(=O)C3CCCCC3)c2O[C@@H]1CN(C)Cc1ccc(C(=O)Nc2ccccc2N)cc1	-9	-88*
CC(C)NC(=O)N(C)C[C@@H]1Oc2cc(C#C[C@@H](C)O)ccc2S(=O)(=O)N([C@H](C)CO)C[C@H]1C	-1	18
CCC(=O)N(C)C[C@@H]1Oc2cc(C#Cc3ccccc3)ccc2S(=O)(=O)N([C@H](C)CO)C[C@@H]1C	-7	-72
C[C@H](CO)N1C[C@H](C)[C@H](CN(C)C(=O)Nc2ccc(C(F)(F)F)cc2)OCCCC[C@H](C)Oc2ccc(NC(=O)c3ccccc3)cc2C1=O	6	-82*
COc1ccc(CN(C)C[C@@H]2OCCCC[C@H](C)Oc3ccc(NC(=O)Nc4ccc(C(F)(F)F)cc4)cc3C(=O)N([C@H](C)CO)C[C@H]2C)cc1	-96*	-43
CC(=O)N(C)C[C@@H]1Oc2cc(C#CCC(C)C)ccc2S(=O)(=O)N([C@@H](C)CO)C[C@H]1C	-9	-10
SMILES	C diff HTS	Pf Dd2 inh
C[C@@H]1CCCCO[C@H](CN(C)Cc2ccc(C(F)(F)F)cc2)[C@@H](C)CN([C@H](C)CO)C(=O)c2cc(NC(=O)Cc3ccccc3)ccc2O1	·	-15
C/C=C/c1ccc2c(c1)O[C@H](CN(C)CC1CCCC1)[C@@H](C)CN([C@H](C)CO)S2(=O)=O	-1	-52
C[C@@H]1CN([C@H](C)CO)C(=O)c2cc(NC(=O)Nc3ccccc3)ccc2O[C@@H](C)CCCCO[C@@H]1CN(C)C(=O)C1CCCCC1	3	-86*
COCC(=O)Nc1ccc2c(c1)C(=O)N(C)C[C@@H](OC)[C@@H](C)CN(Cc1cccc(F)c1)[C@H](C)CO2	·	-15
CCCC#Cc1ccc2c(c1)O[C@H](CN(C)C(=O)NC(C)C)[C@H](C)CN([C@@H](C)CO)S2(=O)=O	-2	9
CO[C@@H]1CN(C)C(=O)c2cc(NC(=O)c3cnccn3)ccc2OC[C@@H](C)N(C(C)=O)C[C@@H]1C	·	24
C[C@H](CO)N1C[C@H](C)[C@@H](CN(C)CC2CCCCC2)Oc2ccc(NC(=O)C3CC3)cc2CC1=O	3	-6
O=C(C[C@@H]1CC[C@H](NC(=O)Nc2cc(F)ccc2F)[C@@H](CO)O1)NCc1ccccn1	·	-1
C[C@@H]1CN([C@H](C)CO)C(=O)c2cc(NC(=O)c3ccncc3)ccc2O[C@@H]1CN(C)Cc1ccc(C(=O)Nc2ccccc2N)cc1	·	-61
O=C(NCC[C@H]1CC[C@@H](NC(=O)c2ccc3c(c2)OCO3)[C@H](CO)O1)Nc1cc(F)ccc1F	·	-16
C[C@@H]1CN([C@@H](C)CO)C(=O)c2cccc(NC(=O)CCCCCC(=O)Nc3ccccc3N)c2O[C@@H]1CN(C)S(=O)(=O)c1cccs1	1	-92*
COC(=O)[C@@H]1[C@@H](CO)[C@@H]2Cn3c(ccc(-c4cccc(OC)c4)c3=O)[C@@H]2N1CC1CC1	63	-5
COc1ccc2c3c(n(C)c2c1)[C@H](CO)N(Cc1cc(F)ccc1F)CC31CCN(C(C)=O)CC1	-1	-64
C/C=C/c1ccc2c(c1)[C@H]1[C@H](CCN1C(=O)C1CCCC1)[C@@H](CO)N2	-7	-86*
COc1ccc(S(=O)(=O)Nc2ccc3c(c2)C(=O)N([C@@H](C)CO)C[C@@H](C)[C@@H](CN(C)C(=O)Nc2cccc4ccccc24)OCCCC[C@@H](C)O3)cc1	·	-29
COc1ccc(-c2ccc3c(c2)[C@H]2[C@H](CCN2S(=O)(=O)c2ccc(OC)cc2)[C@H](CO)N3C)cc1	-7	-37
COc1ccc(C#Cc2ccc([C@@H]3[C@@H](CO)N4C(=O)CN(C(=O)c5ccccc5)C[C@H]34)cc2)cc1	-7	-87*
C[C@H]1CCCCO[C@@H](CN(C)Cc2ccc(C(F)(F)F)cc2)[C@@H](C)CN([C@@H](C)CO)C(=O)c2cc(NC(=O)NC3CCCCC3)ccc2O1	4	-25
